In PubChem BioAssay (NCATS):
Records with an inconclusive call do not appear. Active and inactive are the calls of the source. Unless noted, calls follow the shape of the full dose curve. Square brackets hold non-standard residues; d marks the D form. Peptide text beside a SMILES is read from it. * marks the point of attachment. Nva = CCC[C@H](N)C(=O)O; Cbz = O=C(OCc1ccccc1)*

What was measured:
[1] = qHTS profiling of the MIPE4 collection as inhibitors of Plasmodium falciparum (3D7) proliferation (AID 743344; call rule not given here); settings: P. falciparum 3D7 in erythrocytes, SYBR Green DNA fluorescence, 72 h; at 28.5 µM unless noted
Method in brief: (§1)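 Parasite DNA was quantified by SYBR Green I fluorescence (ex 485, em 535 nm) after overnight lysis in saponin/Triton buffer at room temperature. Cultures at 0.3% parasitemia and 2.5% hematocrit were first exposed to compound for 72 h at 37 C; signals were normalised to artemisinin (0.29 uM) and vehicle wells.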

[2] = qHTS profiling of the MIPE4 collection as inhibitors of Plasmodium falciparum (DD2) proliferation (AID 743345; call rule not given here); settings: P. falciparum Dd2 in erythrocytes, SYBR Green DNA, 72 h; at 28.5 µM unless noted
Method in brief: as §1

[3] = qHTS profiling of the MIPE4 collection as inhibitors of Plasmodium falciparum (DD2) proliferation (Rep 2) (AID 743346; call rule not given here); settings: P. falciparum Dd2 in erythrocytes, SYBR Green DNA, 72 h; at 28.5 µM unless noted
Method in brief: as §1

[4] = qHTS profiling of the MIPE4 collection as inhibitors of Plasmodium falciparum (HB3) proliferation (AID 743347; call rule not given here); settings: P. falciparum HB3 in erythrocytes, SYBR Green DNA, 72 h; at 28.5 µM unless noted
Method in brief: as §1

[5] = qHTS for Inhibitors of the Functional Ribonucleoprotein Complex (vRNP) of Lassa (LASV) Arenavirus: LASV Primary Screen - GLuc reporter signal (AID 1347082; calls by dose curve; tested in HEK293 reporter line; also: nearly all actives have a fitted effect of over 60% in size; also: potency is read from the fitted curve at half-maximal effect)
[6] = qHTS for Inhibitors of the Functional Ribonucleoprotein Complex (vRNP) of Lassa (LASV) Arenavirus: Viability assay - alamar blue signal for LASV Primary Screen (AID 1347083; calls by dose curve; tested in HEK293 reporter line; also: nearly all actives have a fitted effect of over 80% in size; also: potency is read from the fitted curve at half-maximal effect)
[7] = qHTS for Inhibitors of the Functional Ribonucleoprotein Complex (vRNP) of Lymphocytic Choriomeningitis Arenaviruses (LCMV): Viability assay - alamar blue signal for LCMV Primary Screen (AID 1347085; calls by dose curve; tested in HEK293 reporter line; also: nearly all actives have a fitted effect of over 80% in size; also: potency is read from the fitted curve at half-maximal effect)
[8] = target: Nucleoprotein (Lymphocytic choriomeningitis virus (strain Armstrong)) (UniProt P09992); experiment: qHTS for Inhibitors of the Functional Ribonucleoprotein Complex (vRNP) of Lymphocytic Choriomeningitis Arenaviruses (LCMV): LCMV Primary Screen - GLuc reporter signal (AID 1347086); also: nearly all actives have a fitted effect of over 70% in size
[9] = Inducers of the Endoplasmic Reticulum Stress Response (ERSR) in human glioma: Validation (AID 504836; active = well fitted curve in the direction sought with a large enough effect; an effect the other way counts as inactive or inconclusive)
Method in brief: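 Stably transfected U87-MG glioma cells carrying a GRP78-based luciferase sensor; 16 h compound incubation. Luminescence end-point read 10 min after Bright-Glo addition at room temperature.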

[10] = Primary qHTS to identify inhibitors of SARS-CoV-2 cell entry (AID 1645846); settings: activity change, negative = inhibition: at 57.1 µM (top of the series) unless noted; also: nearly all actives have a fitted effect of over 45% in size; also: potency is read from the fitted curve at half-maximal effect
Method in brief: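 HEK293 cells stably expressing human ACE2, pre-treated 1 h with compound, then infected with MLV particles pseudotyped with Wuhan-Hu-1 spike (C-terminal 19-aa truncation). Luciferase luminescence after 48 h at 37 °C, normalised to spike PP and bald PP.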

[11] = target: Cytochrome P450 2C9 (Homo sapiens) (UniProt P11712); experiment: qHTS Assay for Inhibitors and Substrates of Cytochrome P450 2C9 (AID 883; active = well fitted curve in the direction sought with a large enough effect; an effect the other way counts as inactive or inconclusive; also: potency is read from the fitted curve at half-maximal effect; nearly all actives have a fitted effect of over 60% in size)
Method in brief: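 Human CYP2C9 (10nM) with Luciferin-H at 100uM (its KM) in 25mM KPO4; compound preincubated 10 min at 37C, then NADPH regeneration for 60 min at 37C. Luciferin read by luminescence after detection reagent; normalized to 57uM sulphaphenazole as full inhibition.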

[12] = target: Cytochrome P450 3A4 (Homo sapiens) (UniProt P08684); experiment: qHTS Assay for Inhibitors and Substrates of Cytochrome P450 3A4 (AID 884; active = well fitted curve in the direction sought with a large enough effect; an effect the other way counts as inactive or inconclusive; also: potency is read from the fitted curve at half-maximal effect; nearly all actives have a fitted effect of over 50% in size)
Method in brief: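 Luminescent readout of luciferin produced by CYP3A4 (20 nM) dealkylation of Luciferin-PPXE, 25 uM (its KM). NADPH-driven reaction ran 60 min at RT after 10 min compound preincubation; data scaled to 57 uM ketoconazole as 100% inhibition.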

[13] = target: Cytochrome P450 3A4 (Homo sapiens) (UniProt P08684); experiment: qHTS Assay for Activators of Cytochrome P450 3A4 (AID 885; active = well fitted curve in the direction sought with a large enough effect; an effect the other way counts as inactive or inconclusive; also: nearly all actives have a fitted effect of over 65% in size)
Method in brief: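 Luminescent readout of luciferin formed from 25 uM Luciferin-PPXE (KM level) by 20 nM CYP3A4 in 200 mM KPO4, with 60 min NADPH-driven reaction at room temperature after 10 min compound exposure. Ketoconazole (57 uM) defined 100% inhibition.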

[14] = target: Cytochrome P450 2D6 (Homo sapiens) (UniProt P10635); experiment: qHTS Assay for Inhibitors and Substrates of Cytochrome P450 2D6 (AID 891; active = well fitted curve in the direction sought with a large enough effect; an effect the other way counts as inactive or inconclusive; also: potency is read from the fitted curve at half-maximal effect; nearly all actives have a fitted effect of over 60% in size)
Method in brief: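 Luminescent read-out of luciferin formed by 5 nM human CYP2D6 demethylating 30 uM Luciferin-ME EGE (Km level) over 60 min at room temperature after NADPH regeneration addition. Data normalized to full inhibition by 1.43 uM quinidine.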

[15] = target: Cytochrome P450 2C19 (Homo sapiens) (UniProt P33261); experiment: qHTS Assay for Inhibitors and Substrates of Cytochrome P450 2C19 (AID 899; active = well fitted curve in the direction sought with a large enough effect; an effect the other way counts as inactive or inconclusive; also: potency is read from the fitted curve at half-maximal effect; nearly all actives have a fitted effect of over 60% in size)
Method in brief: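 5 nM human CYP2C19 with 10uM Luciferin-H EGE (at KM) in 50mM KPO4, compound preincubated 10 min at 37C, then NADPH regeneration for 60 min at 37C. Luciferin read by luminescence after detection reagent; normalized to 57uM ketoconazole as full inhibition.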

[16] = Primary qHTS for inhibitors of SARS-S pseudo-typed particle cell entry (AID 1479145); also: nearly all actives have a fitted effect of over 45% in size
[17] = Primary qHTS for Huh7 cytotoxicity: counterscreen for inhibitors of MERS-S pseudotyped particle cell entry (AID 1479147); settings: outcome: dose series up to 57.1 µM unless noted
[18] = Primary qHTS for Vero E6 cytotoxicity: counterscreen for inhibitors of SARS-S pseudo-typed particle cell entry (AID 1479150); settings: outcome: dose series up to 57.1 µM unless noted
[19] = Confirmatory qHTS for VERO E6 Cytotoxicity Assay: Counterscreen for SARS-CoV-2 CPE Assay (AID 1508605); also: nearly all actives have a fitted effect of over 60% in size; also: potency is read from the fitted curve at half-maximal effect
[20] = Confirmatory qHTS for activators (rescue) of SARS-CoV-2 Cytopathic Effect (CPE) (AID 1508606); also: potency is read from the fitted curve at half-maximal effect; nearly all actives have a fitted effect of over 70% in size
[21] = Cytotoxicity counterscreen for inhibitors of SARS-CoV-2 cell entry (AID 1645845); also: nearly all actives have a fitted effect of over 50% in size
Method in brief: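 Counterscreen run in the same HEK293-ACE2 line as the pseudotyped-particle entry assay, without particles. Viability after 48 h at 37 C was read as ATP luminescence, scaled between cell-containing and cell-free wells.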

[22] = Primary qHTS for inhibitors of MERS-S pseudo-typed particle cell entry (AID 1479149); also: nearly all actives have a fitted effect of over 60% in size
[23] = VSVG counterscreen qHTS to identify inhibitors of SARS-CoV-2 cell entry (AID 1645847); also: potency is read from the fitted curve at half-maximal effect; nearly all actives have a fitted effect of over 65% in size
Method in brief: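 HEK293-ACE2 cells (Expi293F, human ACE2) pretreated 1 h with compound, then infected with MLV-based VSV-G pseudotyped particles for 48 h at 37 C; luciferase luminescence normalized to VSV-G PP and bald PP wells.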

[24] = target: Alpha-galactosidase (Coffea arabica) (UniProt Q42656); experiment: Counterscreen for Glucocerebrosidase Inhibitors: qHTS Assay for Coffee Bean alpha-Galactosidase at pH 4.5 (AID 957; active = well fitted curve in the direction sought with a large enough effect; an effect the other way counts as inactive or inconclusive)
Method in brief: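 Quantitative HTS of compounds (0.7 nM to 77 uM) against coffee bean alpha-galactosidase at pH 4.5, measuring 4-methylumbelliferone fluorescence released from 80 uM substrate.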

[25] = target: Alpha-galactosidase (Coffea arabica) (UniProt Q42656); experiment: Counterscreen for Glucocerebrosidase Inhibitors: qHTS Assay for Coffee Bean alpha-Galactosidase at pH 5.9 (AID 998; active = well fitted curve in the direction sought with a large enough effect; an effect the other way counts as inactive or inconclusive)
Method in brief: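 Enzyme 2 nM + cpd (0.7 nM–77 uM titration) + 4-MU-alpha-Gal 80 uM, pH 5.9 citrate/Tween-20, RT 20 min, NaOH/glycine stop pH 10, fluor 365/440. Normalized to no-enzyme and full-activity controls; Hill-fit AC50.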

[26] = Validation screen for inhibitors of Lassa infection (AID 463096)

Nucleoprotein (Lymphocytic choriomeningitis virus (strain Armstrong)), sequence (P09992 whole entry, looked up): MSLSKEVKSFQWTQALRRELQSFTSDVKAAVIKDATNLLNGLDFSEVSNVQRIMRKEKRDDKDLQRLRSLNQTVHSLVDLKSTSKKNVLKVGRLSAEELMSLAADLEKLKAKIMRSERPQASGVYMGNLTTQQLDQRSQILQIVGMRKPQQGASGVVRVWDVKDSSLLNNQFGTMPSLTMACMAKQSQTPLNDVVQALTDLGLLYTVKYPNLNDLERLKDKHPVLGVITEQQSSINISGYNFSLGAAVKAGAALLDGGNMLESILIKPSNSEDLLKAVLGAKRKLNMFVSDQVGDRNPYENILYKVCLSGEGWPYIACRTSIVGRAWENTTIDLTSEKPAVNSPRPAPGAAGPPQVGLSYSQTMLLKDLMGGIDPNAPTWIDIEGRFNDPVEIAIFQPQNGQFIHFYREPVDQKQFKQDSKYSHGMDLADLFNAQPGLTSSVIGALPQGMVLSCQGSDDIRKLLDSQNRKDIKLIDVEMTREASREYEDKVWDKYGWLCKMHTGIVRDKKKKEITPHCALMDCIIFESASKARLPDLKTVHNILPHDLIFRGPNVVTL
Alpha-galactosidase (Coffea arabica), sequence (Q42656 whole entry, looked up): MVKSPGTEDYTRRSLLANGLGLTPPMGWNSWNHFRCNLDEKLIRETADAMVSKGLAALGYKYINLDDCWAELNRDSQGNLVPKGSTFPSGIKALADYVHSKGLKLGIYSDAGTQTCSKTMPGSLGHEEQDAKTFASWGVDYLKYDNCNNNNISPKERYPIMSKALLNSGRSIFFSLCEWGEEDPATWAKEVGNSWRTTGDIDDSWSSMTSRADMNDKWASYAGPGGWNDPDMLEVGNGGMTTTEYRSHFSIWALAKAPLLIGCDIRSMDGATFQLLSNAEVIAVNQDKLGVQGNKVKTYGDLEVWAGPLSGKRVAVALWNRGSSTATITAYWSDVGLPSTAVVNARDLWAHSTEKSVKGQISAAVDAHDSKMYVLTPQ
Cytochrome P450 3A4 (Homo sapiens), sequence (P08684 whole entry, looked up): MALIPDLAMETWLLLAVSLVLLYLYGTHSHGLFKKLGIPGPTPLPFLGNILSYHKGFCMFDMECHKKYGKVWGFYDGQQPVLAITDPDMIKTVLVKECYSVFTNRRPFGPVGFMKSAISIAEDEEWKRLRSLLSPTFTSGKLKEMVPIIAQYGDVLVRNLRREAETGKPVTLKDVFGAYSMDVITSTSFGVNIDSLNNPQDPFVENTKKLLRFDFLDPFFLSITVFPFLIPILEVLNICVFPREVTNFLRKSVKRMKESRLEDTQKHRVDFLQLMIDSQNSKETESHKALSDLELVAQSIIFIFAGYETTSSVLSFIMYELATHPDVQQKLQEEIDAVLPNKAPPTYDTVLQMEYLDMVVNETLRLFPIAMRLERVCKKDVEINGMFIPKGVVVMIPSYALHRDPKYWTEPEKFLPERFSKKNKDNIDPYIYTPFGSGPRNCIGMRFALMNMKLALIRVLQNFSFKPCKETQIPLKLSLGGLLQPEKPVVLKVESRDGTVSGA
Cytochrome P450 2C19 (Homo sapiens), sequence (P33261 whole entry, looked up): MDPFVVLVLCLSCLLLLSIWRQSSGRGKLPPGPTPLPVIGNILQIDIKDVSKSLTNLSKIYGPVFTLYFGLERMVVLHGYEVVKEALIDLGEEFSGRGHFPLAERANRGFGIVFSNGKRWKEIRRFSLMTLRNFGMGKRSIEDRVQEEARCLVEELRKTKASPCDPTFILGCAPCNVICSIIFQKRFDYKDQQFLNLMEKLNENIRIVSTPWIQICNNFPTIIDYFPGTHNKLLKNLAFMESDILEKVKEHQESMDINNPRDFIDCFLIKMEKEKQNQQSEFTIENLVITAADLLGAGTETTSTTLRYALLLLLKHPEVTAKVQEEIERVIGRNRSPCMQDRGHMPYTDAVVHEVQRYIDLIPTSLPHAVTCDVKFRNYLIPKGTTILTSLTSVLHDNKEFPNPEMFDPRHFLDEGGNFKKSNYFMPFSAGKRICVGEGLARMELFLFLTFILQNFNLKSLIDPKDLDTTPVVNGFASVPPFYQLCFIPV
Cytochrome P450 2D6 (Homo sapiens), sequence (P10635 whole entry, looked up): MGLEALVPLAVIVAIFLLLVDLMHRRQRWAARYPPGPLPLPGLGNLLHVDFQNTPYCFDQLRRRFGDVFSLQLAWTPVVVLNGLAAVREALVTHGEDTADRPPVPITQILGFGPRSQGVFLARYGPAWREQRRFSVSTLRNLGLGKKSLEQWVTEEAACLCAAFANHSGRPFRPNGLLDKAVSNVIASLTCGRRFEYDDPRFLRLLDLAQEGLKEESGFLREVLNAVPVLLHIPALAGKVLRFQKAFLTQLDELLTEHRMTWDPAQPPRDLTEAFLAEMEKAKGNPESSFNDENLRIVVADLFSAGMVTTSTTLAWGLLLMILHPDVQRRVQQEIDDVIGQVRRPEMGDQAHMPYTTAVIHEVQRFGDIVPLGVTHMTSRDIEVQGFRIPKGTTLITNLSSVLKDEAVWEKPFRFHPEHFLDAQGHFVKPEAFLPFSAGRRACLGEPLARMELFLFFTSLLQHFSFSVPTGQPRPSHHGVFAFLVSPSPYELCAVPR
Cytochrome P450 2C9 (Homo sapiens), sequence (P11712 whole entry, looked up): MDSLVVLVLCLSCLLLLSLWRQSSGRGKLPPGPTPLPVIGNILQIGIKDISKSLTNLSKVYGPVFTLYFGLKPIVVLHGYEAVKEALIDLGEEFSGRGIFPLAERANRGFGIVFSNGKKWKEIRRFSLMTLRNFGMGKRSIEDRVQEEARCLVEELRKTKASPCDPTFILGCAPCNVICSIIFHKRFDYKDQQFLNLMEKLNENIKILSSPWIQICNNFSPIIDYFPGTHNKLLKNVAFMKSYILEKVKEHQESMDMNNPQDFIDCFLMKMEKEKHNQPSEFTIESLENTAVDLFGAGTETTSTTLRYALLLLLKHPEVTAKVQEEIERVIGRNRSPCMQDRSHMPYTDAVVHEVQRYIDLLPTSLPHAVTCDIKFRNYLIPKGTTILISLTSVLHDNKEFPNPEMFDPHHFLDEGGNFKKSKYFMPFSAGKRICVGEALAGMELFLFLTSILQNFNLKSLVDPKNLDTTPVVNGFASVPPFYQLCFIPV

CC(C)OC(=O)[C@H](C)N[P@](=O)(OC[C@H]1O[C@@H](n2ccc(=O)[nH]c2=O)[C@](C)(F)[C@H]1O)Oc1ccccc1
inactive: Potency [5] | Potency [6] | Potency [7] | Potency [8]
76.4%: growth, % of control [4]
78.3%: parasite growth, % of control (lower = inhibition) [3]
62.8%: parasite growth, % of DMSO control [1]
95.7%: parasite growth remaining, % of DMSO control (lower = more inhibition) [2]

C=CCNc1ncnc2ccc(Br)cc12
inactive: outcome [9] | Potency [5] | Potency [6] | Potency [7]

CC(C)n1cnc2c(NCCCCCCNC(=O)OC(C)(C)C)nc(NCCO)nc21
active: Potency [10] 28.2 µM
inactive: Potency [5] | Potency [6] | Potency [7]

COc1c2ccoc2cc2oc(=O)ccc12
inactive: Potency [13] | Potency [5] | Potency [6] | Potency [7] | Potency [8]
active: Potency [11] 5.01 µM | Potency [12] 10 µM | Potency [14] 2 µM | Potency [15] 3.16 µM

COC(=O)[C@H]1[C@H]2C[C@@H]3c4[nH]c5ccccc5c4CCN3C[C@H]2C[C@@H](OC(=O)c2cc(OC)c(OC)c(OC)c2)[C@@H]1OC
active: Potency [20] 11.2 µM
inactive: Potency [5] | Potency [6] | Potency [7] | Potency [16] | outcome [17] | outcome [18] | Potency [19] | Potency [21]

CN(C)CCCc1cc(C(=O)Nc2ccc(-c3ccncc3)cc2)ccc1O
inactive: outcome [9] | Potency [5] | Potency [6] | Potency [7]

CCC[C@@H](C=O)NC(=O)[C@H](CC(C)C)NC(=O)[C@H](CC(C)C)NC(=O)OCc1ccccc1 (Cbz-Leu-Leu-[Nva]-aldehyde)
active: Potency [5] 3.43 µM | Potency [6] 5.44 µM | Potency [7] 12.2 µM | Potency [19] 0.714 µM | Potency [10] 0.891 µM

CCS(=O)(=O)Nc1ccc2[nH]c(O)c(C(=Nc3ccc(CN4CCCCC4)cc3)c3ccccc3)c2c1
active: Potency [5] 9.68 µM | Potency [6] 2.17 µM | Potency [7] 0.968 µM | Potency [10] 2.82 µM

CC(=O)N[C@H]1[C@@H]([C@H](O)[C@H](O)CO)OC(C(=O)O)=C[C@@H]1N=C(N)N
inactive: Potency [5] | Potency [6] | Potency [7] | Potency [8]
100%: parasite growth remaining, % of DMSO control (lower = more inhibition) [2] | growth, % of control [4]
142%: parasite growth, % of control (lower = inhibition) [3]
96.2%: parasite growth, % of DMSO control [1]

Cc1cccc2c1CC[C@H](CN1CCC(c3c(Cl)cccc3Cl)CC1)C[C@@H]2O
25.2%: parasite growth remaining, % of DMSO control (lower = more inhibition) [2]
inactive: Potency [5] | Potency [6] | Potency [7] | Potency [8]

O=c1c2ccccc2oc2ccccc12
inactive: Potency [13] | Potency [5] | Potency [6] | Potency [7] | Potency [8]
active: Potency [12] 12.6 µM

CC[C@@]1(O)C[C@H](O[C@H]2C[C@H](N(C)C)[C@H](O[C@H]3C[C@H](O)[C@H](O[C@H]4CCC(=O)[C@H](C)O4)[C@H](C)O3)[C@H](C)O2)c2c(cc3c(c2O)C(=O)c2c(O)cccc2C3=O)[C@@H]1C(=O)OC
active: Potency [6] 0.344 µM | Potency [7] 0.344 µM | Potency [23] 3.04 µM
inactive: Potency [5] | outcome [17] | Potency [22] | outcome [18] | Potency [21]

COc1cc(C[C@@H](CO)[C@H](CO)Cc2ccc(O)c(OC)c2)ccc1O
active: Potency [6] 1.72 µM | Potency [7] 2.73 µM
inactive: Potency [5] | Potency [10]

CN=C(N)NCCC[C@H](N)C(=O)O
inactive: outcome [24] | outcome [25] | Potency [5] | Potency [6] | Potency [7] | Potency [8]

CN1CCc2cc(NC(=O)Nc3cccnc3)ccc21
inactive: outcome [24] | outcome [25] | Potency [5] | Potency [6] | Potency [7] | Potency [8]

CN1CCC2(CCN3CCc4c(oc5ccccc45)C3C2)N(C)C1=O (stereo not given)
inactive: Potency [26] | outcome [9] | Potency [5] | Potency [6] | Potency [7]
